Shown are actives, neighbours in structure and some others; about 1.5% of the full set was active somewhere.
PriA SSB inh = inhibitors of Klebsiella pneumoniae PriA binding to SSB C-terminal tail, primary screen, biochemical, AlphaScreen | AID 1272365, 2023 | actives 0.6% (n = 430,000) | AlphaScreen SSBct-PriA binding, biotinylated peptide | inhibition, % at 33 µM; in the data active = inhibition mostly above about 37%, no sharp cut-off; inactive = mostly below about 20%;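 also: plate controls were negative control peptide for no effect and reference peptide for full effect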
VHR inh abs = VHR1 phosphatase inhibitors, primary screen, biochemical, absorbance, uHTS | Dual specificity protein phosphatase 3 (Homo sapiens), P51452 | recombinant VHR phosphatase, pNPP absorbance | inhibition, % at 13.3 µM | actives 0.52% (n = 290,000) | AID 1654, 2009; in the data active = inhibition above about 50%
Target sequence (P51452 whole entry, looked up): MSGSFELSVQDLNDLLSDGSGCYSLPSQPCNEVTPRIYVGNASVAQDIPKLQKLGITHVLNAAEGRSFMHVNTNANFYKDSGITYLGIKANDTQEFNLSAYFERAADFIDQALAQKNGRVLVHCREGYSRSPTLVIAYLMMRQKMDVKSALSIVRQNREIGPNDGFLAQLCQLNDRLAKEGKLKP
ugtP null kill = growth inhibition of ugtP-null S. aureus, primary screen, RN4220 ugtP deletion, OD600 | actives 0.54% (n = 330,000) | AID 1259309, 2017 | 16 h | growth inhibition, % (test concentration not listed); in the data active = growth inhibition above about 68%;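 also: plate controls were untreated wells for no effect and antibiotic for full effect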
CCHF vOTU inh-1 = CCHFV vOTU protease inhibitors, primary screen, biochemical, Pep-AMC substrate, fluorescence; Crimean-Congo hemorrhagic fever virus L polyprotein viral ovarian tumor (vOTU) protease …; inhibition, % at 11.5 µM; actives 0.55% (n = 370,000); also: 0% = vehicle wells with enzyme and 100% = no enzyme wells
Sa RN4220 lethal = growth inhibition of S. aureus RN4220, primary screen, OD600; AID 1259311, 2017; actives 0.33% (n = 330,000); inhibition, % (concentration not given with the values); 16 h; in the data active = inhibition above about 85%;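 also: plate controls were untreated cells for no effect and reference antibiotic for full effect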
CCHF vOTU inh-2 = CCHFV vOTU protease inhibitors, confirmation, biochemical, Pep-AMC substrate, fluorescence | inhibition, % at 11.5 µM | actives 17% (n = 1,900) | shares compounds with CCHF vOTU inh-1 | Recombinant CCHFV vOTU | AID 686976, 2013
Starred values were filed as active, the others as inactive; · = not tested or not shown. Rule as the data show it, unless noted: active = inhibition above about 30%; inactive = the rest.

SMILES	PriA SSB inh	VHR inh abs	ugtP null kill	CCHF vOTU inh-1	Sa RN4220 lethal	CCHF vOTU inh-2
O=C(Nc1ccc(O)c(-c2nc3ccccc3s2)c1)c1cccs1	8	5	2	5	5	·
NC(=Nc1ccccc1)Nc1ccccc1	-11	11	2	-15	1	·
COc1ccccc1NC(=O)c1ccc(Cl)c(S(=O)(=O)NCc2ccco2)c1	-1	·	0	33*	1	-28
Cc1cc(C(=O)N2CC(Oc3nc4c(F)cccc4s3)C2)nn1C	-14	·	·	·	·	·
CC(=O)[C@@H]1[C@@H]2C(=O)N(Cc3ccccc3)C(=O)[C@@H]2C2c3ccccc3C=CN21 (stereo not given in full)	7	22	0	64*	7	33*
COC(=O)[C@]12C[C@H](CC(=O)NCc3cccc(C(F)(F)F)c3)C(=O)N(Cc3ccccc3)C1=C[C@H](C(C)C)O[C@@H]2C1CC1	·	·	·	41*	·	-4
CC1(C)CC(=O)C2=C(C1)c1c(ccc3ccccc13)NC2c1cc([N+](=O)[O-])cc([N+](=O)[O-])c1O (stereo not given)	19	9	90*	44*	95*	14
O=C(N/N=C/c1ccc(-c2ccc(S(=O)(=O)Nc3ncccn3)cc2)o1)c1cc2ccccc2cc1O	·	21	·	41*	·	-2
O=C(COC(=O)COc1ccccc1Cl)Nc1ccccc1OC(F)F	-13	19	·	33*	·	-3
C=CCCC(=O)NCC#CCN(C)Cc1ccccc1	-19	·	·	·	·	·
COc1cc(C)c(S(=O)(=O)Oc2cc(C)nc3ccccc23)cc1C	-4	·	·	·	·	·
O=c1c2cc(-c3ccccc3)nn2ccn1Cc1nc(-c2ccccc2)no1	-26	·	·	·	·	·
CCCCOCCCNC(=O)C[C@H]1C[C@@]2(C(=O)OC)C(=C[C@H](C(C)(C)C)O[C@@H]2C)N(Cc2ccc3c(c2)OCO3)C1=O	·	·	·	37*	·	18
O=c1cc(C(F)(F)F)nc(SCc2cccc3ccccc23)[nH]1	-4	4	75	31*	74	9
COC(=O)[C@]12CCCCC=C1N(CCC1=CCCCC1)C(=O)[C@H](CC(=O)NCCC(C)C)C2	·	·	·	44*	·	-6
CCSc1nnc(NC(=O)CN2C(=O)N(C)C3(CCCCC3)C2=O)s1	-5	·	1	6	2	·
C#CCN1CC(COc2ccccc2)Oc2cccc(Oc3ccc(SC)c(C)c3)c2S1(=O)=O (stereo not given)	·	·	·	31*	·	-13
O=C(NCCn1ncc2c(=O)n(Cc3cccc(C(F)(F)F)c3)cnc21)c1ccc2c(c1)OCO2	1	·	·	·	·	·
COc1cc2c(cc1OC)C(C)N(C(=O)c1ccc(C)o1)CC2 (stereo not given)	5	2	5	1	1	·
OCCN1CCN(CC(O)COCC2COc3ccccc3O2)CC1 (stereo not given)	-7	24	4	-3	1	·
CCS(=O)(=O)c1ccc(O)c(NC(=O)c2cc(-c3ccccn3)nc3ccccc23)c1	6	·	-6	32*	1	-17
COC(=O)c1sccc1S(=O)(=O)NCCn1ccc(-c2ccsc2)n1	3	·	·	·	·	·
COc1cc(-c2coc3c(C(=O)NCc4ccccc4)cccc23)ccc1O	·	·	·	41*	·	-5
O=S1(=O)NC2c3ccccc3CC2O1 (stereo not given)	-14	13	0	37*	8	-5
NC[C@@](O)(c1ccco1)C1CC1	-7	·	·	·	·	·
SMILES	PriA SSB inh	VHR inh abs	ugtP null kill	CCHF vOTU inh-1	Sa RN4220 lethal	CCHF vOTU inh-2
COc1ccc(Cl)cc1NC(=O)Nc1cnc(N(C)C)nc1	-6	·	·	·	·	·
CCc1ccc(Oc2cc(N3CCC(C(=O)Nc4ccc(C)c(C)c4)CC3)ncn2)cc1	-7	·	·	·	·	·
CCOc1cn(C)c(C(=O)Nc2ccc(Cl)c(Cl)c2)cc1=O	0	·	·	·	·	·
CCN1/C(=C/c2ccc3ccccc3[n+]2CC)C=Cc2ccccc21	48	4	·	14	·	·
Cc1ccc(CN2C(=O)C[C@@H](NC(=O)OCC3c4ccccc4-c4ccccc43)C/C=C\C2c2ccc(C)cc2)cc1 (stereo not given in full)	0	·	-6	32*	1	-9
Cn1c(-c2ccccn2)nn(CCNC(=O)COc2cccc3c2OC(C)(C)C3)c1=O	3	·	·	·	·	·
CC1CCN(C(=O)c2ccc(CNS(=O)(=O)c3ccc(C(C)(C)C)cc3)cc2)CC1	4	·	-11	33*	-1	-2
CCCCOCCCNC(=O)C[C@H]1C[C@@]2(C(=O)OC)C(=C[C@H](C(C)(C)C)O[C@@H]2C)N(Cc2cccc3ccccc23)C1=O	·	·	·	35*	·	5
CSc1ccccc1OCc1cc(C(=O)N2CCN(c3ccccc3)CC2C)no1 (stereo not given)	-11	37	-12	13	2	·
COCCN(Cc1ccoc1)C(=O)CSc1ccc(F)cc1	-3	·	·	·	·	·
CCOc1ccc(Cc2nnc(Nc3cccnc3)[nH]c2=O)cc1	-1	·	·	·	·	·
O=C(CN1C(=O)/C(=C/c2ccco2)SC1=S)Nc1ccc(C(=O)O)c(O)c1	11	15	-1	36*	4	22
CC(=O)N(C)c1ccc(OCC(O)Cn2c3ccc(Cl)cc3c3cc(Cl)ccc32)cc1 (stereo not given)	-6	-12	15	31*	28	-4
CCOC(=O)N1CCN(c2ccc(C(C)=O)cc2F)CC1C (stereo not given)	5	22	-6	31*	13	-3
Cc1cc(=O)[nH]c(N/N=C/C=C/c2ccccc2)n1	·	1	·	35*	·	-3
CCC(O)c1c(-c2ccccc2)nn(C)c1Cl (stereo not given)	4	12	-1	31*	6	-16
CN(C)c1ccc(/C=C/c2nc3ccccc3s2)cc1	7	20	-5	-4	2	·
CCN(CC)C(=O)Oc1ccc2c(=O)c(-c3ccc4c(c3)OCCO4)coc2c1	-5	·	·	·	·	·
COc1ccc(CCC(=O)Nc2ccccc2-c2ccc(=O)[nH]n2)cc1	-9	·	·	·	·	·
Cc1ccc(S(=O)(=O)N=C(Nc2cccc(C(=O)O)c2)c2ccccc2)cc1	-6	·	·	·	·	·
O=C(NNC(=O)C1CC1)c1ccc(=O)n(Cc2ccc(Cl)cc2)c1	-10	·	·	·	·	·
CCn1cc(C(=O)NCc2ccco2)c(=O)c2cc(F)c(N3CCN(C(=O)c4ccco4)CC3)cc21	5	11	28	-3	22	·
O=C(N/N=C/c1c(O)n(CCc2ccccc2)c(=O)[nH]c1=O)c1ccccc1O	·	16	2	32*	5	-8
CCCCCc1c(-c2ccc(OC)cc2)ncn1CCc1ccccc1OC	·	·	·	20	·	·
O=C(Nc1ccc(N2CCOCC2)c2nonc12)C1CCCC1	-5	5	4	9	0	·
CCCC(=O)N1CCN(c2cc(-n3nc(C)cc3C)nc(C)n2)CC1	-6	·	·	·	·	·
O=c1[nH]ncc(N/N=C\c2ccncc2)c1Cl	·	22	·	34*	·	-1
COc1ccc(NC(=O)Nc2ccccc2F)cc1	4	12	1	2	-3	·
O=C(CSc1ccc(Cl)cc1)Nc1nc2c(s1)CN(Cc1ccccc1)CC2	-14	·	·	·	·	·
CN(C)C=Nc1c(C(=O)c2ccccc2)sc2nccc(N(C)C)c12	-10	0	5	30*	3	-2
